Results from the supplement of paper PMC7184167.
Structures can show the parent of a compound that is named as a salt.

tested on: replication-induced senescent mouse newborn dermal fibroblasts (NBF); experiment: relative cell viability of senescent cells (fraction); higher = less killing of senescent cells; conditions: 1 µM; 3 days
Method: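 Replication-induced senescent newborn mouse skin fibroblasts (NBFs) in 24-well plates were treated with a Selleck FDA-approved drug library at 1 µM for 3 days.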

Question: `Nc1ncnc2c1ncn2[C@@H]1O[C@H](CO)[C@@H](O)[C@@H]1O` [Vidarabine] was tested. Which relative cell viability did it give?
Answer: 0.744

Question: How did the relative cell viability turn out when `C[C@H](Cc1cc2c(c(C(N)=O)c1)N(CCCO)CC2)NCCOc1ccccc1OCC(F)(F)F` [Silodosin] was run?
Answer: 0.806

Question: With `CC(C)CN(C[C@@H](O)[C@H](Cc1ccccc1)NC(=O)O[C@H]1CO[C@H]2OCC[C@H]21)S(=O)(=O)c1ccc(N)cc1` [Darunavir Ethanolate] as the molecule, how does the relative cell viability read?
Answer: 0.839

Question: For `Nc1nc2c(ncn2COCCO)c(=O)[nH]1` [Aciclovir], which relative cell viability is on record?
Answer: 1.06

Question: With `NC(=O)N1c2ccccc2CC(=O)c2ccccc21` [Oxcarbazepine] as the molecule, how does the relative cell viability read?
Answer: 0.905

Question: Which relative cell viability does the source give for `COc1cc2/c(=N/c3ccc(Br)cc3F)nc[nH]c2cc1OCC1CCN(C)CC1` [Vandetanib (ZD6474)] here?
Answer: 0.464

Question: How did the relative cell viability turn out when `CN(C)CCc1c[nH]c2ccc(Cn3cncn3)cc12` [Rizatriptan Benzoate] was run?
Answer: 1.09

Question: With `CCCCCCCCCCC[C@@H](C[C@@H]1OC(=O)[C@H]1CCCCCC)OC(=O)[C@H](CC(C)C)NC=O` [Orlistat] as the molecule, how does the relative cell viability read?
Answer: 0.998

Question: `CCn1cc(C(=O)O)c(=O)c2cc(F)c(N3CCN(C)CC3)cc21` [Pefloxacin Mesylate] was tested. Which relative cell viability did it give?
Answer: 0.993

Question: How did the relative cell viability turn out when `COc1ccc2[nH]c([S@@+]([O-])Cc3ncc(C)c(OC)c3C)nc2c1` [NEXIUM (esomeprazole magnesium)] was run?
Answer: 1.07

Question: `COCC[n+]1c2c(n(Cc3cnccn3)c1C)C(=O)c1ccccc1C2=O` [YM155 (Sepantronium Bromide)] was tested. Which relative cell viability did it give?
Answer: 0.187

Question: How did the relative cell viability turn out when `CCOc1ccccc1OCCN[C@H](C)Cc1ccc(OC)c(S(N)(=O)=O)c1` [Tamsulosin hydrochloride] was run?
Answer: 1.1

Question: Which relative cell viability does the source give for `Cc1ccc(NC(=O)c2ccc(CN3CCN(C)CC3)cc2)cc1Nc1nccc(-c2cccnc2)n1` [Imatinib (STI571)] here?
Answer: 1.12

Question: `COC(=O)[C@@H]1CC2=CC(=O)CC[C@]2(C)[C@@]23O[C@@H]2C[C@@]2(C)[C@@H](CC[C@@]24CCC(=O)O4)[C@H]13` [Eplerenone] was tested. Which relative cell viability did it give?
Answer: 0.925

Question: How did the relative cell viability turn out when `Clc1ccc2nsnc2c1NC1=NCCN1` [Tizanidine HCl] was run?
Answer: 0.994

Question: `CS(=O)(=O)CCNCc1ccc(-c2ccc3ncnc(Nc4ccc(OCc5cccc(F)c5)c(Cl)c4)c3c2)o1` was tested. Which relative cell viability did it give?
Answer: 0.746

Question: With `C[C@]12CCC(=O)C=C1CC[C@@H]1[C@@H]2[C@@H](O)C[C@@]2(C)[C@H]1CC[C@]2(O)C(=O)CO` [Hydrocortisone] as the molecule, how does the relative cell viability read?
Answer: 0.786

Question: With `CN1CCC[C@@H]1CCO[C@](C)(c1ccccc1)c1ccc(Cl)cc1` [Clemastine Fumarate] as the molecule, how does the relative cell viability read?
Answer: 1.07

Question: With `Cc1cccc(Nc2ccncc2S(=O)(=O)NC(=O)NC(C)C)c1` [Torsemide] as the molecule, how does the relative cell viability read?
Answer: 0.965

Question: `Cn1cnc([N+](=O)[O-])c1Sc1ncnc2[nH]cnc12` [Azathioprine] was tested. Which relative cell viability did it give?
Answer: 0.986

Question: For `Clc1ccc(Nc2nnc(Cc3ccncc3)c3ccccc23)cc1` [Vatalanib (PTK787) 2HCl], which relative cell viability is on record?
Answer: 0.741

Question: For `CCCc1nn(C)c2c(=O)[nH]c(-c3cc(S(=O)(=O)N4CCN(C)CC4)ccc3OCC)nc12` [Sildenafil Citrate], which relative cell viability is on record?
Answer: 0.891

Question: Which relative cell viability does the source give for `COC(=O)Nc1nc2cc(C(=O)c3ccc(F)cc3)ccc2[nH]1` [Flubendazole] here?
Answer: 0.886

Question: How did the relative cell viability turn out when `CO/N=C(\C(=O)N[C@@H]1C(=O)N2C(C(=O)OCOC(=O)C(C)(C)C)=C(/C=C\c3scnc3C)CS[C@H]12)c1csc(N)n1` [Cefditoren Pivoxil] was run?
Answer: 0.949

Question: How did the relative cell viability turn out when `Cc1ccc(Nc2nccc(N(C)c3ccc4c(C)n(C)nc4c3)n2)cc1S(N)(=O)=O` was run?
Answer: 1.05

Question: With `Nc1ncnc2c1ncn2[C@@H]1O[C@H](CO)[C@@H](O)[C@H]1O` [Adenosine] as the molecule, how does the relative cell viability read?
Answer: 0.937

Question: `N#C[C@@H]1C[C@@H]2C[C@@H]2N1C(=O)[C@@H](N)C12CC3CC(CC(O)(C3)C1)C2` [Saxagliptin] was tested. Which relative cell viability did it give?
Answer: 0.999

Question: `CCC(=O)OCC(=O)[C@@]1(OC(=O)CC)[C@@H](C)C[C@H]2[C@@H]3CCC4=CC(=O)C=C[C@]4(C)[C@@]3(F)[C@@H](O)C[C@@]21C` [Betamethasone Dipropionate] was tested. Which relative cell viability did it give?
Answer: 0.902

Question: How did the relative cell viability turn out when `NCCCCCC(=O)O` [(6-)ε-Aminocaproic acid] was run?
Answer: 0.983

Question: `Nc1ccccc1NC(=O)c1ccc(CNc2nccc(-c3cccnc3)n2)cc1` [Mocetinostat (MGCD0103)] was tested. Which relative cell viability did it give?
Answer: 0.36

Question: For `C[C@](N)(Cc1ccc(O)c(O)c1)C(=O)O` [Methyldopa], which relative cell viability is on record?
Answer: 0.971

Question: How did the relative cell viability turn out when `Nc1ccn([C@@H]2CS[C@H](CO)O2)c(=O)n1` [Lamivudine] was run?
Answer: 0.759

Question: `CN(C)C/C=C/C(=O)Nc1cc2c(Nc3ccc(F)c(Cl)c3)ncnc2cc1O[C@H]1CCOC1` [Afatinib (BIBW2992)] was tested. Which relative cell viability did it give?
Answer: 0.539

Question: `Cc1ccc(C(=O)N(CCCN)[C@@H](c2nc3cc(Cl)ccc3c(=O)n2Cc2ccccc2)C(C)C)cc1` was tested. Which relative cell viability did it give?
Answer: 1.13

Question: `CNC(=O)c1cc(Oc2ccc(NC(=O)Nc3ccc(Cl)c(C(F)(F)F)c3)cc2)ccn1` [Sorafenib Tosylate] was tested. Which relative cell viability did it give?
Answer: 0.528

Question: With `CC1Cc2ccccc2N1NC(=O)c1ccc(Cl)c(S(N)(=O)=O)c1` (stereo not given) [Indapamide] as the molecule, how does the relative cell viability read?
Answer: 0.965

Question: For `CCCSc1ccc2[nH]c(NC(=O)OC)nc2c1` [Albendazole], which relative cell viability is on record?
Answer: 1.08

Question: How did the relative cell viability turn out when `CO[C@H]1C[C@@H]2CC[C@@H](C)[C@@](O)(O2)C(=O)C(=O)N2CCCC[C@H]2C(=O)O[C@H]([C@H](C)C[C@@H]2CC[C@@H](OCCO)[C@H](OC)C2)CC(=O)[C@H](C)/C=C(\C)[C@@H](O)[C@@H](OC)C(=O)[C@H](C)C[C@H](C)/C=C/C=C/C=C/1C` [Everolimus (RAD001)] was run?
Answer: 0.765

Question: `CCN1CCN(C(=O)N[C@@H](C(=O)N[C@@H]2C(=O)N3C(C(=O)O)=C(CSc4nnnn4C)CS[C@H]23)c2ccc(O)cc2)C(=O)C1=O` [Cefoperazone] was tested. Which relative cell viability did it give?
Answer: 1.03

Question: Which relative cell viability does the source give for `O=C(O)C[C@H](O)C[C@H](O)/C=C/c1c(C2CC2)nc2ccccc2c1-c1ccc(F)cc1` [Pitavastatin Calcium] here?
Answer: 1.08
